PubChem BioAssay AID2546 (National Center for Advancing Translational Sciences (NCATS), 2010)
Among all 310,000 compounds or so, about 11,000 (3.5%) were called active. Not shown: some 8% with an inconclusive outcome. Calls come from the whole dose curve; as a rule, active = well fitted inhibition curve with a large enough effect; inconclusive = small, poorly fitted or top-dose-only effect, or effect the other way; inactive = flat fitted curve, though single readings scatter. What follows is part of a selection rich in actives, with near analogues and random picks from the rest. Entries that show only a call come without a potency.

Experiment: VP16 counterscreen qHTS for inhibitors of ROR gamma transcriptional activity;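 note: Gal4-VP16 expression switched on by copper sulfate through the metallothionein promoter; nearly all actives have a fitted effect of over 50% in size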
Details: Drosophila S2 Gal4-VP16 UAS-luciferase, luminescence, 20 h; series mostly up to 53.6 µM
Potency is the fitted concentration of half-maximal effect.

| Structure (SMILES) | Potency |
| --- | --- |
| COc1cc(NC(=O)C2=C(C)OCCS2)c(Cl)cc1C(=O)NCCN1CCN(C)CC1 | inactive |
| Cc1cc(C(=O)CSc2nc(N)cc(=O)[nH]2)c(C)n1CCc1ccc(Cl)cc1 | inactive |
| O=C(Nc1nnc(C2=COCCO2)o1)c1ccc([N+](=O)[O-])s1 | 3.16 µM (active) |
| NS(=O)(=O)c1ccc2nc(NC(=O)CS(=O)(=O)c3ccc(F)cc3)sc2c1 | inactive |
| COc1ccc(OCc2cn3c(C)cc(C)nc3n2)cc1 | inactive |
| O=C(Nc1ccccc1)Nc1nc2ccccc2s1 | inactive |
| O=C(Nc1ccn(Cc2ccccc2)n1)c1cccc(F)c1 | inactive |
| O=C(c1ccco1)N1CCN(C(=O)c2cc(-c3ccccc3F)no2)CC1 | inactive |
| COc1ccccc1N1CCN(C(=O)c2cc(=O)c3cc(C)cc(C)c3o2)CC1 | inactive |
| Fc1ccccc1Cn1cnc(NC(=S)NCCc2ccccc2)n1 | inactive |
| O=[N+]([O-])c1c(NCCO)cc(Sc2nc3ccccc3s2)c2nonc12 | 5.01 µM (active) |
| O=C1CN(C(=O)c2cc(F)cc(F)c2)c2ccccc2N1 | inactive |
| Cc1nn(C)cc1C(=O)Nc1ccccc1Br | inactive |
| Cc1ccc(-n2[nH]c(C)c(/C=N/N3C(=O)c4cccc5cccc(c45)C3=O)c2=O)cc1 | 12.6 µM (active) |
| Nc1c(C(=O)NCc2ccccc2)nnn1Cc1cccc(Cl)c1 | inactive |
| Cc1ncoc1C(=O)N1CCCC(C(=O)c2ccc3c4c(cccc24)CC3)C1 (stereo not drawn) | inactive |
| COc1ccc(NC(=O)CCNC(=O)Cn2cnc3sc4c(c3c2=O)CCCC4)cc1OC | inactive |
| COc1ccccc1N1CCN(C(=O)c2cc(=O)c3cc(C)ccc3o2)CC1 | inactive |
| CCc1ccc(-c2nnn(Cc3nn[nH]n3)n2)cc1 | inactive |
| Cc1ccc(C(=O)N/C(=C\c2cn(S(=O)(=O)N(C)C)c3ccccc23)C(=O)N2CCCC2)cc1 | inactive |
| CCOc1ccc(CCNC(=O)CCc2nnc3ccc(N4CCCC4)nn23)cc1OCC | inactive |
| Cc1nnnn1/C(=C\c1ccccc1)C(=O)OCC(=O)N1CC2(C)CC1CC(C)(C)C2 (stereo not drawn) | 10 µM (active) |
| COC(=O)C(C)Oc1ccc2c(c1)O/C(=C\c1cccc(Br)c1)C2=O (stereo not drawn) | inactive |
| COC(=O)c1ccc(COC(=O)c2cnc(Cl)c(Cl)c2)cc1 | inactive |
| O=C(COc1ccc(Cl)cc1)Nc1ccc2c(c1)OCO2 | inactive |
| Cc1ccccc1NC(=S)NC(=O)Cc1ccc(Cl)cc1 | 7.08 µM (active) |
| O=C(c1cccc(Cl)c1)N1CCN(Cc2ccccc2)CC1 | inactive |

| Structure (SMILES) | Potency |
| --- | --- |
| COc1ccc(OCC(=O)Nc2ccc(N3CCC(C)CC3)cc2)cc1 | inactive |
| O=Cc1cn(Cc2ccccc2)nc1-c1cccnc1 | inactive |
| COc1ccc(-c2noc(CNC(=O)C(C)Oc3ccccc3)n2)cc1 (stereo not drawn) | inactive |
| CC1CCN(C(=O)c2ccccc2NC(=O)Cc2ccccc2)CC1 | inactive |
| COc1cc(C(=O)NCC2(c3ccccc3)CCCC2)ccc1OC(C)C | inactive |
| CN(C)c1ccc(/C=C2\NC(=S)N(Cc3ccccc3)C2=O)cc1 | 11.2 µM (active) |
| O=C(Nc1ccccc1C(F)(F)F)N1CCCC1c1cccnc1 (stereo not drawn) | inactive |
| COc1ccc(Cl)cc1NC(=O)c1cccc(N2C(=O)C3CC=CCC3C2=O)c1 (stereo not drawn) | inactive |
| CCn1c(NCCc2ccc(OC)c(OC)c2)nc2c1c(=O)n(C)c(=O)n2C | inactive |
| O=C(Cc1csc(Nc2nc(=S)[nH]c3ccccc23)n1)NCCCN1CCN(c2cccc(Cl)c2)CC1 | 7.08 µM (active) |
| CCOC(=O)c1c(NC(=O)C2(C)Cc3ccccc3C(=O)O2)sc2c1CCCC2 (stereo not drawn) | inactive |
| COc1ccc(NC(=O)CCN2C(=O)/C(=C/c3ccc4c(c3)OCO4)SC2=S)cc1 | inactive |
| COc1ccc(NC(=O)NNC(=O)COc2cc(C)c(Cl)c(C)c2)c(OC)c1 | inactive |
| CCOc1cc(C(=S)N2CCOCC2)ccc1OS(=O)(=O)c1ccc(Br)cc1 | inactive |
| CSCc1nnc(NC(=O)c2ccc(S(=O)(=O)N3CCCCC3C)cc2)o1 (stereo not drawn) | 1.41 µM (active) |
| Cc1ccc(-n2c(C)nnc2SCC(=O)NC2CC2)cc1 | inactive |
| O=C(CNC(=O)C1COc2ccccc2O1)N/N=C/c1cc(Br)c(O)c(Br)c1 (stereo not drawn) | inactive |
| Cc1cccc(C)c1NC(=O)N1CC(C)OC(C)C1 (stereo not drawn) | inactive |
| Cn1cc(/C=C/c2nc3ccccc3c(=O)n2-c2cccc([N+](=O)[O-])c2)c2ccccc21 | inactive |
| CC(C)(C)Cc1nnc(NC(=O)c2cc(-c3ccccc3)nc3ccccc23)s1 | 12.6 µM (active) |
| COC1=C(N2CCOCC2)C(=O)c2ccccc2C1=O | inactive |
| C=C1CCN(C(CC(C)C)C(=O)N2CCOCC2)S(=O)(=O)c2ccccc21 (stereo not drawn) | inactive |
| CC(=O)Nc1cccc(C(=O)OCN2C(=O)c3ccccc3C2=O)c1 | inactive |
| CCN1/C(=C/C(=S)Nc2ccccc2)Sc2ccccc21 | 12.6 µM (active) |
| C=Cn1cc[n+](CC(=O)c2ccc(OC)c(OC)c2)c1 | inactive |
| c1ccc(CSCCc2ccncc2)cc1 | inactive |
